Test results as given in ChEMBL document CHEMBL1961873, “Compounds: GSK PKIS; Assays: Nanosyn kinase panel” (2012).

Legend:
[1] = target: Ribosomal protein S6 kinase alpha-6 (Homo sapiens) (UniProt Q9UK32); conditions: at 1 µM;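 note: each value is a mean inhibition of RSK4 from a GSK PKIS panel screen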
[2] = target: T1, Serine/threonine-protein kinase Sgk1 (Homo sapiens) (UniProt O00141); conditions: at 0.1 µM
T1 sequence (whole entry): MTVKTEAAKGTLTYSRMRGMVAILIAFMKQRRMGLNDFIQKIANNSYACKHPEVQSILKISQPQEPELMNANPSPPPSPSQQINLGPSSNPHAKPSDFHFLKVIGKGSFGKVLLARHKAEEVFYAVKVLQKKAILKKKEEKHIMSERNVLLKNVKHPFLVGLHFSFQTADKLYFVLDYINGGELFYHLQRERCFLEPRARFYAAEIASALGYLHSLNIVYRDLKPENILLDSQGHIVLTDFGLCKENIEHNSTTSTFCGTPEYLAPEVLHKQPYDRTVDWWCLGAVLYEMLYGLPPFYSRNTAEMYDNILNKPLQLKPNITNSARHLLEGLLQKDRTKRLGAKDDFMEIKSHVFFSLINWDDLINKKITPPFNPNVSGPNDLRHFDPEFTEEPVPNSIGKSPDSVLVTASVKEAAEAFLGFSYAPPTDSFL

[3] = target: T1, Serine/threonine-protein kinase Sgk1 (Homo sapiens); conditions: at 1 µM
[4] = target: T2, Serine/threonine-protein kinase Sgk2 (Homo sapiens) (UniProt Q9HBY8); conditions: at 0.1 µM
T2 sequence (whole entry): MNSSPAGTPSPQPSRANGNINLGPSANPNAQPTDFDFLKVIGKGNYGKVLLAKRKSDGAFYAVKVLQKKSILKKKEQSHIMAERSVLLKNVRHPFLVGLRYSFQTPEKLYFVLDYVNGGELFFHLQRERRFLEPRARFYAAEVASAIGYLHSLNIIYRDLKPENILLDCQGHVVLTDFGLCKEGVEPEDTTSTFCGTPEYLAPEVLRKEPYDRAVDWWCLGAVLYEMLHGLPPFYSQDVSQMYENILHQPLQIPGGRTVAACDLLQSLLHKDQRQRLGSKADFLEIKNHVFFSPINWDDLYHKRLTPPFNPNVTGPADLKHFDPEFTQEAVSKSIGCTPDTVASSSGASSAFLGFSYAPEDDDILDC

[5] = target: T2, Serine/threonine-protein kinase Sgk2 (Homo sapiens); conditions: at 1 µM
[6] = target: T3, Serine/threonine-protein kinase Sgk3 (Homo sapiens) (UniProt Q96BR1); conditions: at 0.1 µM
T3 sequence (whole entry): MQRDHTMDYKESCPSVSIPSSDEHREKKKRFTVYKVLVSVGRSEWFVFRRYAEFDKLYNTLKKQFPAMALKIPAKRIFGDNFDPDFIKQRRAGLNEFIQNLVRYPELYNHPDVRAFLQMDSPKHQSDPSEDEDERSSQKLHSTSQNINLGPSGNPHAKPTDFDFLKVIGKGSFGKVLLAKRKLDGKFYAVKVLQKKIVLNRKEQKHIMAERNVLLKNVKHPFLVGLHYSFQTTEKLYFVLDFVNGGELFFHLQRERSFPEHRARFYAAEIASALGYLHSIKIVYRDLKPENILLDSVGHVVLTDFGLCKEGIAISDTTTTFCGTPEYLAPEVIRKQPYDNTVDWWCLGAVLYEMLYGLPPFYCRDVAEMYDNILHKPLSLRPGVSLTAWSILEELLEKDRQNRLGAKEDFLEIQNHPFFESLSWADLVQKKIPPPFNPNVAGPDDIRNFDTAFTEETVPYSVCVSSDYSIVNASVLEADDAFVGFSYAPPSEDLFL

[7] = target: T3, Serine/threonine-protein kinase Sgk3 (Homo sapiens); conditions: at 1 µM
[8] = target: 5'-AMP-activated protein kinase catalytic subunit alpha-1 (Homo sapiens) (UniProt Q13131); conditions: at 0.1 µM
[9] = target: 5'-AMP-activated protein kinase catalytic subunit alpha-1 (Homo sapiens) (UniProt Q13131); conditions: at 1 µM
[10] = target: 5'-AMP-activated protein kinase catalytic subunit alpha-2 (Homo sapiens) (UniProt P54646); conditions: at 0.1 µM
[11] = target: 5'-AMP-activated protein kinase catalytic subunit alpha-2 (Homo sapiens) (UniProt P54646); conditions: at 1 µM
[12] = target: T4, NUAK family SNF1-like kinase 1 (Homo sapiens) (UniProt O60285); conditions: at 0.1 µM
T4 sequence (whole entry): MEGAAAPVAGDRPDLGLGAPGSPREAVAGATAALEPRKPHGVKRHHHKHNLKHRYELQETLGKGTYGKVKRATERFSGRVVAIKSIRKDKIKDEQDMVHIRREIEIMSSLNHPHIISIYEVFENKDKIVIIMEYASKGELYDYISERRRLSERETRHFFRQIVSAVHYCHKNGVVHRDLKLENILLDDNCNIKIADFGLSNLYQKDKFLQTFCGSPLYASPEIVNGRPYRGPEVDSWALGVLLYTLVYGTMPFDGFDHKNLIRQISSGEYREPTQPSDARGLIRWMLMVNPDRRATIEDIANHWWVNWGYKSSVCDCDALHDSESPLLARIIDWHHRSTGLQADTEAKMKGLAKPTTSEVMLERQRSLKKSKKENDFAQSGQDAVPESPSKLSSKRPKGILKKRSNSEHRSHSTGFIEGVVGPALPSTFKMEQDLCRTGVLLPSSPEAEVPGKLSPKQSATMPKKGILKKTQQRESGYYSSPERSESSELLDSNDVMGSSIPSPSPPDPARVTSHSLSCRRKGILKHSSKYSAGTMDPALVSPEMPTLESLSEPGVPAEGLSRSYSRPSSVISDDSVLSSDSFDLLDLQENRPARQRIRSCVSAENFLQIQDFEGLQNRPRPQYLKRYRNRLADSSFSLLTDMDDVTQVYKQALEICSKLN

[13] = target: T4, NUAK family SNF1-like kinase 1 (Homo sapiens); conditions: at 1 µM
[14] = target: T5, Serine/threonine-protein kinase BRSK1 (Homo sapiens) (UniProt Q8TDC3); conditions: at 0.1 µM
T5 sequence (whole entry): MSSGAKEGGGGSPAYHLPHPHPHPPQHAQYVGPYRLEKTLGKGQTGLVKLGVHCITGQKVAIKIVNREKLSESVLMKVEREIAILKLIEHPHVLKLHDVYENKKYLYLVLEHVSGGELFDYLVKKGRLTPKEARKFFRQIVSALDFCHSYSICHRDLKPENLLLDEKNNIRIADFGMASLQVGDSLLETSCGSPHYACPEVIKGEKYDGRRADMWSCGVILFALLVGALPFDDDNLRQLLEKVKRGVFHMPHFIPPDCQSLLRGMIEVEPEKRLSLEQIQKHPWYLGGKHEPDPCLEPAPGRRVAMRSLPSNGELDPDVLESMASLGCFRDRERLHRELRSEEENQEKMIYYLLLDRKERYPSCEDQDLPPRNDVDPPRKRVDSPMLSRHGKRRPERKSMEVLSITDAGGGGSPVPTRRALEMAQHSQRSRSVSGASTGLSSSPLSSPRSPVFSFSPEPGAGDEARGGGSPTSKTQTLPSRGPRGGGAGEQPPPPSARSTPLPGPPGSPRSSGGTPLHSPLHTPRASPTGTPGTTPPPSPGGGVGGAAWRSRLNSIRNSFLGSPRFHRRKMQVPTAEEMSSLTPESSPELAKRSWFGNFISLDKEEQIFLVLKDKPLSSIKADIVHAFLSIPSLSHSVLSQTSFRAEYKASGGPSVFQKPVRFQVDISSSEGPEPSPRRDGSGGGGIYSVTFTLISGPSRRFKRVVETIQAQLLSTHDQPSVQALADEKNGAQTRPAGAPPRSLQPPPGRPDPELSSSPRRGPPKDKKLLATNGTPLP

[15] = target: T5, Serine/threonine-protein kinase BRSK1 (Homo sapiens); conditions: at 1 µM
[16] = target: T6, Serine/threonine-protein kinase BRSK2 (Homo sapiens) (UniProt Q8IWQ3); conditions: at 0.1 µM
T6 sequence (whole entry): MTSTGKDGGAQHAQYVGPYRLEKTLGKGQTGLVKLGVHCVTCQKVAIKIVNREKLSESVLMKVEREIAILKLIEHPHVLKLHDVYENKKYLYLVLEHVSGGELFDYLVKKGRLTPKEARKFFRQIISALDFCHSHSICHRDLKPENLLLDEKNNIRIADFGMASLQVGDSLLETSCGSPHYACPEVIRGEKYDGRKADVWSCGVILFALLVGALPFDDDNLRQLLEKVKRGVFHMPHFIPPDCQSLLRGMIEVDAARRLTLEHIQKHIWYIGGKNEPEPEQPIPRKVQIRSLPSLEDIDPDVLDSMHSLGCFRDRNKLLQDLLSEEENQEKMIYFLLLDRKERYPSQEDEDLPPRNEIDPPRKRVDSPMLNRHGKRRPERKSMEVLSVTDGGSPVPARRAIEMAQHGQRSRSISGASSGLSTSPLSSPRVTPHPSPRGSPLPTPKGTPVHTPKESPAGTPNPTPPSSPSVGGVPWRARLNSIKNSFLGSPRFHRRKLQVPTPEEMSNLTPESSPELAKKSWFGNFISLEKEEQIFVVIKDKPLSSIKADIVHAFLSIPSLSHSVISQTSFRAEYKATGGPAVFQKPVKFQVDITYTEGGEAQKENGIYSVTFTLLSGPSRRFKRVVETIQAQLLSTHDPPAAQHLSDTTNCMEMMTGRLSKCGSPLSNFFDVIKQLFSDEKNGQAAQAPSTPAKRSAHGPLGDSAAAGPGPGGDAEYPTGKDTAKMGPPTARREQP

[17] = target: T6, Serine/threonine-protein kinase BRSK2 (Homo sapiens); conditions: at 1 µM
[18] = target: Calcium/calmodulin-dependent protein kinase type 1D (Homo sapiens) (UniProt Q8IU85); conditions: at 0.1 µM
[19] = target: Calcium/calmodulin-dependent protein kinase type 1D (Homo sapiens) (UniProt Q8IU85); conditions: at 1 µM
[20] = target: Calcium/calmodulin-dependent protein kinase type II subunit alpha (Homo sapiens) (UniProt Q9UQM7); conditions: at 0.1 µM;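 note: reported values are averages (mean inhibition of CAMK2A)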
Sequence of Calcium/calmodulin-dependent protein kinase type II subunit alpha (Homo sapiens) (Q9UQM7 whole entry): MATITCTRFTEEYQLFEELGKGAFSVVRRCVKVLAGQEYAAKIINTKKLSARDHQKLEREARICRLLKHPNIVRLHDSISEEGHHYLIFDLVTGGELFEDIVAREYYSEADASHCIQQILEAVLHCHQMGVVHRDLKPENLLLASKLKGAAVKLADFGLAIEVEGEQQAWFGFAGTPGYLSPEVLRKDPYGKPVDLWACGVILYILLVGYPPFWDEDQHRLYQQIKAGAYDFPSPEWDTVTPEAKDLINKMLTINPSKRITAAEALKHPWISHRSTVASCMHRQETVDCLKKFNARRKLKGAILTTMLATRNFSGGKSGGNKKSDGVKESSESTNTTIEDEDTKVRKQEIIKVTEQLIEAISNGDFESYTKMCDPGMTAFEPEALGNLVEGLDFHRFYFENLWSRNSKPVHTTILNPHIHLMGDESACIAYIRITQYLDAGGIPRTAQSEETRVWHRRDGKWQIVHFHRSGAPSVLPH

Sequence of 5'-AMP-activated protein kinase catalytic subunit alpha-1 (Homo sapiens) (Q13131 whole entry, looked up): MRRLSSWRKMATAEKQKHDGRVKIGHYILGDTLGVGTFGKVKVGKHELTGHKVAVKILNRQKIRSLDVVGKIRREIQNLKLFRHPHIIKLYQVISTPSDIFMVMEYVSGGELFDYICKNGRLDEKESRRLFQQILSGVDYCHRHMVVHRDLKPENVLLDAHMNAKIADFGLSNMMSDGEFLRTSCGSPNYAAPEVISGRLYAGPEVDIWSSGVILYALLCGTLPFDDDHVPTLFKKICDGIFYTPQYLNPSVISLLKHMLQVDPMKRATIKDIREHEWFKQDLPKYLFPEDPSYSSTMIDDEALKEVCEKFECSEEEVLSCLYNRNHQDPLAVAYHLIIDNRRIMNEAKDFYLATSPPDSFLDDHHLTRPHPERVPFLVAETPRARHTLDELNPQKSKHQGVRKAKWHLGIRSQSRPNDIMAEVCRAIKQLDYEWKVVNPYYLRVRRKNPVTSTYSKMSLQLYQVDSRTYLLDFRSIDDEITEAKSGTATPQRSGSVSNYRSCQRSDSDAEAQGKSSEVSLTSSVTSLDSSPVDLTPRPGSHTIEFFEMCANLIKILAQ
Sequence of 5'-AMP-activated protein kinase catalytic subunit alpha-2 (Homo sapiens) (P54646 whole entry, looked up): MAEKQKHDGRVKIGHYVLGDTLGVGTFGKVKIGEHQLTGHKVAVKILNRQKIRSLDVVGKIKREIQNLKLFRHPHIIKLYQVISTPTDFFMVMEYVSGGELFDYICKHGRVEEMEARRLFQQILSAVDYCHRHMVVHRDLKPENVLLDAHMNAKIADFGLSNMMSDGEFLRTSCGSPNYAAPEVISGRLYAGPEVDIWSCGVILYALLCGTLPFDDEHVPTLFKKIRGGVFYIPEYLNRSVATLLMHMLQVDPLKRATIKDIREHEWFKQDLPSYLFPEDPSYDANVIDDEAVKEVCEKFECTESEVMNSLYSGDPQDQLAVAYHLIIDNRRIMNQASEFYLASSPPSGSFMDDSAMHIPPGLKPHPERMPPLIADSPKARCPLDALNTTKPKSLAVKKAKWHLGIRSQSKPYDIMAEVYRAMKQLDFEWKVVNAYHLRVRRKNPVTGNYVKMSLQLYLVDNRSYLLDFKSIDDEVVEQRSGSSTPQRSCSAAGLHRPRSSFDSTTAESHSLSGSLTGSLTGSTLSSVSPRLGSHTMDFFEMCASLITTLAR
Sequence of Ribosomal protein S6 kinase alpha-6 (Homo sapiens) (Q9UK32 whole entry): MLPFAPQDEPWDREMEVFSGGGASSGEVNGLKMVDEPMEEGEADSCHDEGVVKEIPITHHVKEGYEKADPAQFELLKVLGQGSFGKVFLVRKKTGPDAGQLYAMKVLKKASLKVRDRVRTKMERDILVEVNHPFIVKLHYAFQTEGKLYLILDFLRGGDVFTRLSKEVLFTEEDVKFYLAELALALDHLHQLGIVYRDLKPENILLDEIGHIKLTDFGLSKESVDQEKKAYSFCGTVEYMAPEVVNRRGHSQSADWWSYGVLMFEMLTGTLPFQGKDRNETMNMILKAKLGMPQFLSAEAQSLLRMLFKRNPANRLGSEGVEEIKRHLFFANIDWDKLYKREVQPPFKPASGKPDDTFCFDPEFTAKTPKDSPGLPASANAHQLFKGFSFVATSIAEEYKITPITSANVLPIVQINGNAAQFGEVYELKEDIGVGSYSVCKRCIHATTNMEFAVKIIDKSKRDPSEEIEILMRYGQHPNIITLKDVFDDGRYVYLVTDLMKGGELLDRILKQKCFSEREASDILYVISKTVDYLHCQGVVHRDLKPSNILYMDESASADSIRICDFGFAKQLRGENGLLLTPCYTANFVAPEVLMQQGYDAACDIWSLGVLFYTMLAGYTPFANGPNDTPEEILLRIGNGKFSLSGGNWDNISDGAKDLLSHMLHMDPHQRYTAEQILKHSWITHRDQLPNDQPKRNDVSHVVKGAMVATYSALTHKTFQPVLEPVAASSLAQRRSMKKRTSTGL
Sequence of Calcium/calmodulin-dependent protein kinase type 1D (Homo sapiens) (Q8IU85 whole entry, looked up): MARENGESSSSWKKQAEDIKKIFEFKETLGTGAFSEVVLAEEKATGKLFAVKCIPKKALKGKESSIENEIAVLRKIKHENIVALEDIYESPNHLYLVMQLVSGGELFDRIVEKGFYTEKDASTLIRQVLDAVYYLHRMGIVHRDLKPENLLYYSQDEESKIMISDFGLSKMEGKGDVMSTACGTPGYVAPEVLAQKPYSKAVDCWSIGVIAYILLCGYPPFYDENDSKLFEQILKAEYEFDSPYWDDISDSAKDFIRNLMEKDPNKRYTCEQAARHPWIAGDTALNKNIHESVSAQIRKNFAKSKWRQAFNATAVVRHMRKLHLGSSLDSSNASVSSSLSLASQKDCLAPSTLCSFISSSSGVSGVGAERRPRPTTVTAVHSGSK

Structure (SMILES) | inhibition [1] | inhibition [2] | inhibition [3] | inhibition [4] | inhibition [5] | inhibition [6] | inhibition [7] | inhibition [8] | inhibition [9] | inhibition [10] | inhibition [11] | inhibition [12] | inhibition [13] | inhibition [14] | inhibition [15] | inhibition [16] | inhibition [17] | inhibition [18] | inhibition [19] | inhibition [20]
COc1ccc2ncn(-c3cc(O[C@H](C)c4ccccc4Cl)c(C(N)=O)s3)c2c1 | 3.6% | 2.42% | 2.1% | 0.49% | 2.09% | 3.92% | 5.77% | 2.16% | 2.45% | 2.54% | 1.17% | 0.64% | 15.7% | 2.58% | 17.8% | 6.22% | 28.1% | -1.85% | -1.6% | 1.3%
COc1cc2ncn(-c3cc(OCc4ccccc4C(F)(F)F)c(C(C)=O)s3)c2cc1OC | 1.71% | 2.88% | 2.59% | 3.09% | 3.04% | 3.08% | 2.17% | 1.8% | 2.83% | -0.02% | 2.21% | -0.05% | 3.5% | 2.73% | 4.41% | 3.99% | 4.95% | -0.05% | -0.22% | 4.56%
CS(=O)(=O)CCNCc1ccc(-c2ccc3ncnc(Nc4ccc(OCc5ccccc5)c(Br)c4)c3c2)o1 | -1.41% | 1.16% | 0.22% | 2.67% | 1.45% | 3.29% | 3.35% | 2.94% | 1.46% | 1.41% | -0.88% | -0.46% | 0.63% | -1.34% | 2.21% | 1.54% | 2.06% | -1.35% | -0.82% | 2.7%
Fc1ccc(-c2c(-c3ccncc3)nc3n2CCS3)cc1 | 2.25% | 3.2% | 4.05% | 1.42% | 3.7% | 1.96% | 5.06% | 3.33% | 6.81% | 3.93% | 4.29% | -0.3% | 1.86% | -0.79% | 0.97% | 0.47% | 3.65% | 2.44% | -0.09% | 0.37%
c1ccc(-c2n[nH]cc2-c2ccnc(-c3ccc(OCCN4CCOCC4)cc3)c2)nc1 | -0.39% | 5.23% | 3.03% | 3.23% | -0.68% | 3.83% | 4.03% | 0.65% | -0.75% | 6.57% | 4.37% | 5.95% | 7.16% | 8.84% | 6.57% | 6.13% | 4.06% | 2.06% | 3.63% | -0.64%
COc1ccc(-c2ccc3c(NC(=O)C4CC4)n[nH]c3n2)cc1 | 0.85% | 1.6% | 6% | 1.24% | 3.76% | 2.58% | 3.92% | 1.15% | 2.02% | 0.53% | 1.68% | -0.56% | 0.04% | 0.19% | 4.83% | 3.16% | 10.7% | -0.49% | -0.83% | 0.49%
CCS(=O)(=O)c1ccc(OC)c(Nc2ncc(-c3cccc(-c4ccccc4F)c3)o2)c1 | 0.75% | 1.23% | 0.04% | 1.37% | 1.29% | -0.5% | -0.32% | 0.4% | 0.95% | 1.79% | 1.37% | 1.73% | 2.9% | -0.47% | 0.8% | 0% | -0.51% | 0.44% | 0.18% | -1.21%
